Bioassay records: PubChem, National Center for Advancing Translational Sciences (NCATS)
uPA surface inh – cell surface uPA generation inhibition. Potency, µM (series often up to 38.3 µM), for inactives: at the highest dose activity change, negative = inhibition, usual class: inhibitors. 0.31% of 330,000 active. cell surface uPA generation assay, qHTS; active means well fitted inhibition curve with a large enough effect; inconclusive means small, poorly fitted or top-dose-only effect; inactive means no such curve, though single readings can be large or run the other way; tested in mouse RAW 264.7 cells; further: potency means the concentration at half of the fitted maximal effect; on the % scale 0 is the no-effect control and ±100 the full control effect; nearly all actives have a fitted effect of over 55% in size
TRPV1 PAM – potentiators of human vanilloid receptor 1 (TRPV1) | AID 540277 | Q8NER1 | 0.02% of 320,000 active | potentiation, % at 8.33 µM | TRPV1-expressing cells, Fluo-8 calcium influx, capsaicin EC20 potentiation; in the data active means potentiation above about 80%; inconclusive means between about 30% and that limit; further: 0% is about no effect
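Fluo-8 calcium influx in TRPV1-expressing cells, kinetic read (ex 480/em 520 nm). Compound added and read 3 min for agonist activity, followed by capsaicin at EC20 final and 2 min further read for enhancement.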
VP16 counter – inhibits Gal4-VP16 luciferase reporter, ROR gamma counter-screen | Drosophila S2 Gal4-VP16 UAS-luciferase, luminescence, 20 h | Potency, µM (titrated, usually from 53.6 µM), for inactives: at the top dose activity, negative = inhibition, most hits filed as inhibitors | 3.5% of 310,000 active;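 further: Gal4-VP16 expression switched on by copper sulfate through the metallothionein promoter; potency means the concentration at half of the fitted maximal effect; on the % scale 0 is the no-effect control and ±100 the full control effect; nearly all actives have a fitted effect of over 50% in size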
TRPV1 agonist – activates the human vanilloid receptor TRPV1; activation, % at 8.33 µM; AID 540275; 0.19% of 320,000 active; Q8NER1; TRPV1-expressing cells, Fluo-8 calcium influx, agonist mode; in the data active means activation above about 80%; inconclusive means between about 30% and that limit; further: 0% is about no effect
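Fluo-8 calcium influx in TRPV1-expressing cells, kinetic read (ex 480/em 520 nm). Compound added and read 3 min for agonist activity, followed by capsaicin at EC20 final and 2 min further read for enhancement.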
RORg inh – blocks mouse ROR gamma transcriptional activity; 5.4% of 310,000 active; P51450; Drosophila S2 Gal4-RORgamma UAS-luciferase reporter, 20 h; Potency, µM (titrated, usually from 53.6 µM), without a hit: at the top dose activity change, negative = inhibition, usual class: inhibitors; AID 2551; further: potency means the concentration at half of the fitted maximal effect; on the % scale 0 is the no-effect control and ±100 the full control effect; nearly all actives have a fitted effect of over 60% in size
Target sequence (P51450 whole entry, looked up, the tested form may be a part): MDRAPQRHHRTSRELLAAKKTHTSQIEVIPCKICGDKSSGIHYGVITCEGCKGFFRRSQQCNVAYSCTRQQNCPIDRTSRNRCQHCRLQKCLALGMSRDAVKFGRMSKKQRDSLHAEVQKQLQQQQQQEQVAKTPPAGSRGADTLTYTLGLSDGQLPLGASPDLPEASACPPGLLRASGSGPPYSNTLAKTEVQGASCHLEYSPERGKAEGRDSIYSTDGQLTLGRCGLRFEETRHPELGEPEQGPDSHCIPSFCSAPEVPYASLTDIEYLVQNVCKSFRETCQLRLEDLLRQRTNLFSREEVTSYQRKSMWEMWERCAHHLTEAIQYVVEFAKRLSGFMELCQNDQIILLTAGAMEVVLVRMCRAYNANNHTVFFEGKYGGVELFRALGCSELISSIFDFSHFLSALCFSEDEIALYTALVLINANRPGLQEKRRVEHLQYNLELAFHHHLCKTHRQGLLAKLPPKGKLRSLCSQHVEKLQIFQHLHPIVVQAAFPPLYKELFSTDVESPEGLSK
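Luciferase reporter read in Schneider cells carrying Gal4-RORγ (mouse) and UAS-Photinus luciferase; cells given compound 1 h before 700 uM copper sulfate induction, then incubated 20 h at ambient temperature.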
* marks the source's active call; other numbers are inactive results; [ ] = remark or other dose. Rows were chosen to be rich in hits. Some 5.8% of all compounds tested hit in one or more screens of this group. Unless noted, the call rests on the fitted dose curve; in most records, active means well fitted curve in the direction sought with a large enough effect; inconclusive means small, poorly fitted or top-dose-only effect, or another doubt; inactive means no such curve, though single readings can be large; an effect the other way counts as inactive or inconclusive.

For CC(Oc1ccc(Cl)cc1)c1ccn[nH]1 (configuration not stated) the results were uPA surface inh 0.0%, TRPV1 PAM 5.1, VP16 counter -7.1%[10 µM], TRPV1 agonist 1.8 and RORg inh 3.0%.
`Cc1nc2c(-c3ccccc3)c[nH]n2c(=O)c1Cc1ccccc1` gave uPA surface inh -13.9%, TRPV1 PAM inconclusive, VP16 counter -8.6%, TRPV1 agonist 12.1 and RORg inh 3.6%.
`O=C(NN=C(Cc1ccccc1)Cc1ccccc1)c1ccc(F)cc1` gave uPA surface inh -12.1%, TRPV1 PAM -18.9, VP16 counter inconclusive, TRPV1 agonist inconclusive and RORg inh inconclusive.
For O=C(c1cc(=O)[nH]c2ccccc12)N1CCN(c2cccc(C(F)(F)F)c2)CC1 the results were uPA surface inh 2.8%, TRPV1 PAM 1.5, VP16 counter 7.5%, TRPV1 agonist -7.7 and RORg inh 2.3%.
COC(=O)c1ccc(NC(=S)NCC2CC2)cc1 was read as uPA surface inh 4.3%, TRPV1 PAM -18.9, VP16 counter inconclusive, TRPV1 agonist inconclusive and RORg inh 11.2µM*.
For CC(=O)Oc1cc(O)c2c(=O)c(OC(C)=O)c(-c3ccc(OC(C)=O)c(OC(C)=O)c3)oc2c1 the results were uPA surface inh 10µM*.
CC12C=C(/C=C/c3ccc(C(F)(F)F)cc3)C(C)(C1)C(c1ccc(C(F)(F)F)cc1)CC2=O (configuration not stated) was read as VP16 counter -6.6%[10 µM] and RORg inh 16.2%[10 µM].
O=C(Cn1cnnn1)Nc1cccc([N+](=O)[O-])c1 was read as uPA surface inh 2.2%, TRPV1 PAM 6.6, VP16 counter -3.2%[10 µM], TRPV1 agonist -2.7 and RORg inh -8.3%.
O=S(=O)(c1ccc(NC(=S)NCCC(c2ccccc2)c2ccccc2)cc1)N1CCOCC1 was read as uPA surface inh -19.2%, TRPV1 PAM 3.0, VP16 counter -12.3%, TRPV1 agonist 5.9 and RORg inh 6.6%.
`CC1=NN(C(=O)COc2ccc(C)c(C)c2)C(O)(c2ccccc2)C1` (configuration not stated) gave uPA surface inh -0.3%, TRPV1 PAM -2.4, VP16 counter 11.2µM*, TRPV1 agonist 5.5 and RORg inh 10µM*.
CCOc1cc(/C=N/NC(=O)c2cccc([N+](=O)[O-])c2)ccc1OS(=O)(=O)c1ccccc1 was read as uPA surface inh -7.6%, TRPV1 PAM -8.9, VP16 counter 14.1µM*, TRPV1 agonist 1.1 and RORg inh 7.94µM*.
O=C(CSc1n[nH]c(-c2ccncc2)n1)Nc1ccc(Cl)c(Cl)c1 was read as uPA surface inh -0.9%, TRPV1 PAM 4.8, VP16 counter -3.3%, TRPV1 agonist -0.7 and RORg inh inconclusive.
For CCN(CC)CCCCC1CCN(CC(=O)N2c3ccccc3C(=O)Nc3cccnc32)CC1 the results were VP16 counter 4.1% and RORg inh -14.7%.
For CN(C)c1ncc2nc(-c3cc(F)cc(F)c3)c(=O)n(Cc3cccs3)c2n1 the results were VP16 counter -4.9% and RORg inh -32.6%.
CC(=O)CC1(OC(C)=O)C(=O)N(C)c2ccccc21 (configuration not stated) was read as uPA surface inh -7.8%, TRPV1 PAM 0.0, VP16 counter 14.1µM*, TRPV1 agonist 3.2 and RORg inh 6.31µM*.
`Cc1ccccc1OCC(=O)NCC(=O)N/N=C/c1cccc([N+](=O)[O-])c1` gave TRPV1 PAM 4.0, VP16 counter -9.9%[10 µM], TRPV1 agonist -0.1 and RORg inh -1.3%.
For Cc1c(NC(=O)c2ccc(-c3ccccc3)cc2)cccc1C(=O)O the results were uPA surface inh inconclusive, TRPV1 PAM 5.6, VP16 counter inconclusive, TRPV1 agonist 0.9 and RORg inh 10µM*.
Screening COc1ccc(CCC(C)NCCc2ccc(Cl)cc2Cl)cc1 (configuration not stated) returned uPA surface inh 5.2%, TRPV1 PAM 0.8, VP16 counter -11.4%, TRPV1 agonist 7.5 and RORg inh -30.0%.
`CC(=O)C1C(=O)C=C(c2cccs2)CC1c1ccccc1` (configuration not stated) gave uPA surface inh -2.0%, TRPV1 PAM -9.5, VP16 counter -8.1%, TRPV1 agonist 9.9 and RORg inh 12.6µM*.
Screening Cc1noc(C(=O)NCc2ccccc2)c1Cl returned uPA surface inh -3.3%, TRPV1 PAM -19.2, VP16 counter 0.4%, TRPV1 agonist 8.9 and RORg inh 15.9%.
`c1ccc2c(c1)Cn1nc(Cc3nc4c(s3)CCCC4)nc1-2` gave uPA surface inh -6.8%, TRPV1 PAM 22.4, VP16 counter 0.3%, TRPV1 agonist -0.2 and RORg inh 14.1µM*.
Screening Cn1cc(CN2CCC(n3nccc3NC(=O)CCOc3ccccc3)CC2)cn1 returned uPA surface inh -1.0%, TRPV1 PAM 5.8, VP16 counter -7.3%, TRPV1 agonist -4.4 and RORg inh -11.0%.
Screening Cc1cc(C)cc(C(=O)Nc2ccncc2)c1 returned uPA surface inh 7.6%, TRPV1 PAM -20.2 and TRPV1 agonist inconclusive.
`O=C(Nc1c2c(nn1-c1ccc(F)cc1)CS(=O)(=O)C2)c1ccc(Br)o1` gave uPA surface inh 1.4%, TRPV1 PAM 2.8, VP16 counter 0.0%, TRPV1 agonist -2.2 and RORg inh 10.3%.
`Cc1ccc(NC(=S)NC2CCN(Cc3ccccc3)CC2)cc1` gave uPA surface inh 0.4%, TRPV1 PAM -2.7, VP16 counter inconclusive, TRPV1 agonist 14.3 and RORg inh 12.6µM*.
`COc1cc(OC)cc(C(=O)NCC2CCCN(C(=O)c3oc(C)cc3C)C2)c1` (configuration not stated) gave uPA surface inh 1.2%, TRPV1 PAM 4.0, VP16 counter -3.0%, TRPV1 agonist 0.0 and RORg inh -1.5%.
CN(C)c1ccc(NC2=C(Cl)C(=O)c3ccccc3C2=O)cc1 was read as uPA surface inh -15.5%, TRPV1 PAM -2.1, VP16 counter inconclusive, TRPV1 agonist 3.0 and RORg inh 15.8µM*.
`Oc1cccc(/C=N/Nc2cccc3cccnc23)c1` gave uPA surface inh -11.5%, TRPV1 PAM -18.1, VP16 counter inconclusive, TRPV1 agonist 20.3 and RORg inh 7.08µM*.
For CCOC(=O)N1CCC(N(CCN(C)C)C(=S)Nc2cccc(OC)c2)CC1 the results were uPA surface inh -7.1%, TRPV1 PAM -9.4, VP16 counter 0.1%, TRPV1 agonist 10.2 and RORg inh inconclusive.
For Cc1ccccc1OCc1n[nH]c(=S)n1-c1ccccc1 the results were uPA surface inh -3.0%, TRPV1 PAM 3.3, VP16 counter 8.91µM*, TRPV1 agonist -0.7 and RORg inh 2.51µM*.
